In PubChem BioAssay AID1347426 (Functional Genomics Laboratory (NCATS/FGL), 2020):
Out of some 31,000 sequences screened, about 1,400 (4.5%) were called active.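 How the source made its calls: active means median seed-adjusted z-score above 1 or below -1; inactive means the rest.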 The sample as a whole holds a higher share of actives than the screen did.

assay: Novel Modifiers of Survival Motor Neuron (SMN) Protein: Gene Identification via Genome-wide siRNA Screen; conditions: HEK293T SMN2-luciferase reporter, siRNA knockdown, 72 h; actives lie on both sides
Source text: Spinal muscular atrophy (SMA) is the most common neuromuscular autosomal recessive disorder and one of the leading genetic causes of infant death. SMA results from mutations inducing loss of function or deletion in the survival of motor neuron-1 gene (SMN1), leading to deficiency of the survival motor neuron (SMN) protein. Although a second nearly identical gene, SMN2, is retained in humans, its expression primarily produces an aberrantly spliced isoform that is largely unstable and quickly degraded. We performed a genome-wide RNAi screen using a cell-based reporter assay to identify genes and pathways that modulate SMN protein stability. The screen identified over 200 genes that led to the greatest increase or decrease in luciferase expression.
Using HEK293T cells stably expressing a luciferase reporter that combines the promoter and splicing based cassettes in tandem with the major portion of the native SMN2 cDNA with luciferase, we performed a genome-wide RNAi screen to identify modulators of SMN protein levels. Luciferase is expressed when full-length SMN protein is generated with luminescence signal proportional to SMN protein levels. Our luciferase-based reporter assay was used to screen Ambion Silencer Select Human Druggable Genome siRNA library (10418 genes, 3 unique siRNAs per gene) using lipid-based reverse transfection.
Briefly, 1 pmol of each siRNA was spotted to a well of a 384-well plate (Corning, Corning, NY) and 20 microL of serum-free DMEM containing […] of Lipofectamine RNAiMax (Life Technologies, Carlsbad, CA) was then added to each well. Transfected cells were maintained at 37 degrees C in 5% CO2 for 72 hours, 20 microL of ONE-Glo Reagent (Promega) was added to wells for luciferase quantification. Raw luminescence reads were normalized to Ambion(R) Silencer(R) Negative Control #2 siRNA, then log10 transformed. A robust statistical measure of median absolute deviation (MAD) to standardize siRNA activities from each screen. Common Seed Analysis was used to help prioritize clean hits as opposed to those appearing to arise from seed based off-target effects. Candidate modulators were defined as the genes having a MAD score greater than 1.0 or less than -1.0.

Sequence	median seed-adjusted z-score
GCAUUACAGUACUUACGUATT against BTAF1	-1.19 (active)
GAUGGACAUUGAUAGCGAUTT against DTX3L	0.0785 (inactive)
GAUCUACCCUGCUCACGAUTT against ETHE1	0 (inactive)
CCAAAGAUGUUUCAUCUGATT against PCDHGA7	0.705 (inactive)
AGCUGGAGGUCAACAAGUATT against TIMP3	-1.05 (active)
GCAGUUACCCGCAUACCAATT against CALCR	-0.404 (inactive)
AGUUGUAAAUUUACAAAGATT against UNC119	0.171 (inactive)
AAUUCUACGAGUCCAAGUATT against GPS1	0.205 (inactive)
GGGCAACUCUUCAUCUACATT against SLC5A10	0.669 (inactive)
CAGCAGUUAUGGACCAGUUTT against AMD1	-0.211 (inactive)
GCUGUGAGAUUUACUCUGATT against ALAS1	-1.15 (active)
GGUACAAAGCAAUCGGACATT against GUCA2B	-0.146 (inactive)
GGCCGGAGAUUAUCCUCAATT against MIXL1	-0.204 (inactive)
CAGUUAUGAUUGGUGGAGATT against CDC42	-0.0938 (inactive)
GCACUUCUCUUAAGGACGATT against UNC13B	-0.0216 (inactive)
GACUCAAUGCUACUAUCAATT against ADAM32	1.75 (active)
GAUGCAUGUUUGUAAAAAUTT against KCNJ6	-1.6 (active)
CGAAUGACAAGUGAUCUAATT against MDH1B	-1.13 (active)
GUCAGUUGUUAGAACAUAATT against TRIM24	-0.22 (inactive)
GGAAGUGCCCAGUGACUUATT against SLPI	0.274 (inactive)
GCUCUGUACAGGAAACUCUTT against IL2RA	0.587 (inactive)
CGUUGUCACUGAGAUCACATT against AVIL	-0.127 (inactive)

Sequence	median seed-adjusted z-score
GCCUUAUGAUGGAAGAGAUTT against EYA2	0.111 (inactive)
GGAGUUACUCCAUUAACUATT against JARID1C	0.372 (inactive)
CAGAUUACGUUUAUAAGAATT against ZNF274	0.452 (inactive)
CCUCGAUUCUUAAAGACGATT against RELN	0.207 (inactive)
CCAAGGUACUAACAUGGGATT against AP3M1	0 (inactive)
CUACGAGAAUAAUUCGGAATT against THOC1	-3.04 (active)
GAACUAUGAAUAAAGCUUUTT against HAGHL	-0.334 (inactive)
GAUUGAUAGAGACAAUUCATT against RNGTT	-1.55 (active)
GCCUUCUUCUUAUGCAAGATT against ACTL6B	0.0703 (inactive)
GAAUUCGCUUCAUCCAUUUTT against POMT2	-0.614 (inactive)
GCGUAUGGGAUUACAAGAATT against PAFAH1B1	0.391 (inactive)
GUGAAGAAGUUGCUUAUUATT against MAST1	-0.0897 (inactive)
CCUCCGAAUUCUCAACAUATT against CSNK1E	-0.796 (inactive)
CAACUGCUACCUUAGCAUATT against RNF133	0 (inactive)
GGAAAGCAACAUACAGACATT against FABP6	0.122 (inactive)
CGGUAUGCCUGUGACGACATT against FCER2	-1.75 (active)
CUGCUCUAAUUACACCGUATT against CILP	0.0436 (inactive)
GGACUUCAAUAUCGCAGUATT against PLCE1	0.597 (inactive)
GCAUUUCUUGGGUUGGUGATT against GABPA	1.43 (active)
GGUCCCAGCUUGAAGAGAATT against CSTB	1.08 (active)
CGAGCUACAGGAACAUCUUTT against LSS	-0.302 (inactive)
GCUCCGAAGUGGUGAUCAATT against CHRM1	1.1 (active)

Sequence	median seed-adjusted z-score
AGAAAGUGUACGACCCAAATT against NUCB1	0.232 (inactive)
GUCUGUCAAUGUACCUUCUTT against 3-Mar	0.069 (inactive)
GAACAACUCUUGUGAGAUUTT against STC2	-0.00039 (inactive)
GAGUAGUUUAGAUAAGUUATT against SPAG9	0.0795 (inactive)
GCGAGAGUCUGCAUAGGUATT against GRIN2D	-0.135 (inactive)
CCAGCGAGCUGAUCCUCAATT against MYCN	0.00242 (inactive)
GCACUGAUGACAACAACUATT against HTR1F	-0.127 (inactive)
GACCGGCCGUUCAGAAUGATT against RPUSD1	0.327 (inactive)
GGAUUACGUAUCAGACAUATT against CNGA1	-1.08 (active)
CGGCAAGAGUGUCCAGUAUTT against RNF5	-0.0342 (inactive)
CAAAUUUCCUGUUAAUCGATT against APPL1	0 (inactive)
GAUGGAUACCUCUACCUGATT against ZNF593	0.215 (inactive)
GGGAGUGACAUAUCCAAGATT against CCL26	-0.01 (inactive)
GGAAUACAUCAGAAUGGUATT against ITCH	0.199 (inactive)
CCGAAUCAUUAUGCACCAATT against OCLN	0.232 (inactive)
CCAUCGCAGAGGGAGAUAATT against USP43	0 (inactive)
CCUUUGAGAUGGAAGCCUATT against ACY3	0.568 (inactive)
GAGCUUGUAUAUGAAGCUATT against PDCD4	-0.0842 (inactive)
GCCUUAAAGACUUACCGAATT against USPL1	-1.87 (active)
ACCUGGUGGUGUCAACUCATT against PTOV1	0.115 (inactive)
CCUUCAUCCGGAAAUUAAATT against ZIM3	-0.02 (inactive)
GGAUGGUGGCGUCCAAGAUTT against PSMB10	0.00939 (inactive)

Sequence	median seed-adjusted z-score
ACAUCUGCCUGAUCUCAUATT against INDO	0.0511 (inactive)
CAUGCUCGUGGGUAACAAATT against RAB25	-0.04 (inactive)
CAUCCAACGACAAUCUAUATT against ATP1A2	0.248 (inactive)
CUUCCACCCGAGUACCUUUTT against HDAC10	-0.165 (inactive)
GGAUGCGUUUUCUGACAAATT against GPR149	-0.186 (inactive)
GACCGGAUAUGGGCUAUAATT against NEK7	0 (inactive)
GGGAGGACCUGAACAAGAATT against TAOK2	0.28 (inactive)
GCAGUGAUCUAGUCUCUUUTT against GLRX	-0.0561 (inactive)
GCCUCUACAGCAGAAGAAATT against LAMB2	1.12 (active)
CCUGCGUCUCUACAACUAUTT against AURKB	0.0901 (inactive)
GAAUCUCACAAUUAUGUAUTT against NCK2	-0.397 (inactive)
GGGUAAACGAUUCCAGCAATT against N-PAC	0.0542 (inactive)
AGAUUACGUUGAAGAACGATT against GNGT1	-0.0382 (inactive)
AGAAAGUACUGCACAGAGATT against PCDH8	-1.03 (active)
GGGACCAAAAUCAAUGAAATT against PCBP3	-0.0373 (inactive)
CCAGCUUGCUUGUGUAUAATT against PPP1R14A	0.0124 (inactive)
CUACUACUUUAAUCCCUAATT against FDFT1	-0.143 (inactive)
CAGUCGGAUCCAGAGCUGATT against GCHFR	-0.559 (inactive)
GGUAUACAAGGAAAGGUUATT against EIF4E	-0.404 (inactive)
GCAUCCUUGUGUACAUGUGTT against USP41	0.808 (inactive)
CAGCUUCGAUAUAAGGAAATT against MYST2	-1.46 (active)
GGCCCUUCAUCGAUAGCUATT against APEX2	-0.347 (inactive)

Sequence	median seed-adjusted z-score
CCUCGACUAUUUUAAGACATT against UBA1	1.34 (active)
CGACAAGUCUUCGACCUGATT against DGKZ	0 (inactive)
GCACCGUCAAGGAAGAUAATT against ADAMTSL1	-0.107 (inactive)
ACGUGGAAGUGACCCGGAATT against MTX1	-0.159 (inactive)
GUACAUAGAUUCUAGGCAATT against FOXJ3	-0.155 (inactive)
CAAACAAUAUGAGAGUGUUTT against IL7	0.253 (inactive)
CAUGCAGCCUUAAGCCUCATT against ILKAP	0 (inactive)
ACAGCGACCUUGCAAAGAATT against ZNF496	-0.971 (inactive)
GACAGUAACUUUAAUUCCATT against IDH3A	0.137 (inactive)
CAUCCAGCAUACAAAAGAATT against FCRL3	-0.642 (inactive)
GAGCGAGUUUUACCUGAUATT against ABCA10	-0.104 (inactive)
GGAAGAAACCAUUACAAUATT against SNAPC3	-1.72 (active)
GAGUGUUCAGCAAACCGUATT against MED20	-1.66 (active)
GCGAGUGUGAGAAAACAUUTT against ZFP3	0 (inactive)
GCAGUUUCGAAAUCAACGATT against TEX14	-0.107 (inactive)
GCUUGACUUCAAAACUAAATT against SERPIND1	0.133 (inactive)
GCAGCAUAUUAUAGACAAATT against ZBTB37	-0.219 (inactive)
GCAACAUCCUGGUUUUCGATT against LRP2	-0.512 (inactive)
GCAGCAUACAGGAAUACCATT against ATRNL1	-0.142 (inactive)
CUAUAAGUCUAGUAGCAAATT against WNK2	0.212 (inactive)
